Activity calls are given as the source filed them. How the source made its calls: active means hit-call score of the fitted dose curve at least 0.9, where 1 is the maximum; inactive means score below 0.9.
Tests used:
[1] = read-out: TIMP metallopeptidase inhibitor 1 (TIMP1), TIMP1 (gene 7076); assay: BSK_hDFCGF_TIMP1: BioMAP Diversity Plus: hDFCGF Assay for TIMP metallopeptidase inhibitor 1 (TIMP1) Biomarker Activity (AID 2283062); details: primary human foreskin fibroblasts; actives raise or lower the signal
Outline: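 Primary human foreskin fibroblasts in the hDFCGF system were dosed with compound for 24 h, then TIMP-1 was measured by ELISA. Activity was fitted bidirectionally relative to DMSO control; parallel SRB staining assessed cytotoxicity.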

[2] = read-out: Monokine induced gamma interferon (MIG), CXCL9 (gene 4283); assay: BSK_hDFCGF_MIG: BioMAP Diversity Plus: hDFCGF Assay for Monokine induced gamma interferon (MIG) Biomarker Activity (AID 2283063); details: primary human foreskin fibroblasts; actives raise or lower the signal
Outline: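 ELISA read-out of MIG from primary human dermal fibroblasts 24 h post-dosing. Gain or loss of signal fitted bidirectionally, DMSO as baseline.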

[3] = read-out: Matrix Metallopeptidase 1 (MMP1), MMP1 (gene 4312); assay: BSK_hDFCGF_MMP1: BioMAP Diversity Plus: hDFCGF Assay for Matrix Metallopeptidase 1 (MMP1) Biomarker Activity (AID 2283064); details: primary human foreskin fibroblasts; actives raise or lower the signal
Outline: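 Primary human foreskin fibroblasts in the hDFCGF system were dosed with test chemical, and MMP1 was measured by ELISA 24 h later. Values come from bidirectional curve fitting against the DMSO baseline.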

[4] = read-out: Vascular cell adhesion molecule 1 (VCAM1), VCAM1 (gene 7412); assay: BSK_hDFCGF_VCAM1: BioMAP Diversity Plus: hDFCGF Assay for Vascular cell adhesion molecule 1 (VCAM1) Biomarker Activity (AID 2283065); details: primary human foreskin fibroblasts; actives raise or lower the signal;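 on AC50: VCAM-1 protein level quantified by ELISA after 24 h chemical exposure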
Outline: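 Primary human foreskin fibroblasts (hDFCGF system) were dosed with chemical and VCAM-1 was measured by ELISA 24 h later. Bidirectional curve fitting used DMSO as negative control and activity baseline.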

[5] = read-out: Plasminogen activator inhibitor-1 (PAI1), SERPINE1 (gene 5054); assay: BSK_hDFCGF_PAI1: BioMAP Diversity Plus: hDFCGF Assay for Plasminogen activator inhibitor-1 (PAI1) Biomarker Activity (AID 2283066); details: primary human foreskin fibroblasts; actives raise or lower the signal
Outline: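 Primary dermal fibroblasts (human foreskin), hDFCGF system; compound 24 h; PAI-1 by ELISA; bidirectional fit vs DMSO control.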

[6] = read-out: Intercellular Adhesion Molecule 1 (ICAM1), ICAM1 (gene 3383); assay: BSK_KF3CT_ICAM1: BioMAP Diversity Plus: KF3CT Assay for Intercellular Adhesion Molecule 1 (ICAM1) Biomarker Activity (AID 2283067); details: primary human keratinocytes with fibroblasts; actives raise or lower the signal
Outline: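 Human keratinocyte plus foreskin fibroblast primary co-culture was exposed to chemical for 24 h. ICAM-1 was then quantified by ELISA, and the data were fit bidirectionally against DMSO as the negative control and baseline.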

[7] = read-out: Interferon-gamma inducible Protein 10 (IP10), CXCL10 (gene 3627); assay: BSK_KF3CT_IP10: BioMAP Diversity Plus: KF3CT Assay for Interferon-gamma inducible Protein 10 (IP10) Biomarker Activity (AID 2283068); details: primary human keratinocytes with fibroblasts; actives raise or lower the signal
Outline: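 KF3CT co-culture (keratinocytes + foreskin fibroblasts), 24 h compound, IP-10 by ELISA; bidirectional fit vs DMSO baseline.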

[8] = BSK_KF3CT_SRB: Viability Assessment in the BioMAP Diversity Plus: KF3CT Assay (AID 2283069); details: primary human keratinocytes with fibroblasts;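 further: total protein by sulforhodamine B staining as a cytotoxicity measure; read 24 h after compound addition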
Outline: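 Human primary keratinocyte plus foreskin fibroblast co-culture exposed to chemicals for 24 h. Total protein measured by 0.1% sulforhodamine B staining after 10% TCA fixation, read at 560 nm; bidirectional fitting versus DMSO baseline.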

[9] = read-out: Interleukin-1 alpha (IL1a), IL1A (gene 3552); assay: BSK_KF3CT_IL1a: BioMAP Diversity Plus: KF3CT Assay for Interleukin-1 alpha (IL1a) Biomarker Activity (AID 2283070); details: primary human keratinocytes with fibroblasts; actives raise or lower the signal
Outline: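 Human keratinocyte plus foreskin fibroblast primary co-culture, sampled 24 h after chemical dosing. IL-1a measured by ELISA; responses fitted bidirectionally against DMSO baseline (negative control), so gain or loss of signal both count.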

[10] = read-out: TIMP metallopeptidase inhibitor 2 (TIMP2), TIMP2 (gene 7077); assay: BSK_KF3CT_TIMP2: BioMAP Diversity Plus: KF3CT Assay for TIMP metallopeptidase inhibitor 2 (TIMP2) Biomarker Activity (AID 2283071); details: primary human keratinocytes with fibroblasts; actives raise or lower the signal
Outline: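 Cells: human keratinocytes co-cultured with foreskin fibroblasts. Treat with chemical, 24 h. Measure TIMP-2 by ELISA; fit curves bidirectionally vs DMSO baseline.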

[11] = read-out: Transforming growth factor beta 1 (TGFb1), TGFB1 (gene 7040); assay: BSK_KF3CT_TGFb1: BioMAP Diversity Plus: KF3CT Assay for Transforming growth factor beta 1 (TGFb1) Biomarker Activity (AID 2283072); details: primary human keratinocytes with fibroblasts; actives raise or lower the signal
Outline: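 Primary human skin cells (keratinocytes, foreskin fibroblasts) were co-cultured, exposed to test chemical and sampled at 24 h. TGF-b1 levels were measured by ELISA and fitted bidirectionally relative to DMSO.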

[12] = read-out: C-C motif chemokine 2 (Homo sapiens) (UniProt P13500); assay: BSK_KF3CT_MCP1: BioMAP Diversity Plus: KF3CT Assay for Monocyte Chemoattractant Protein 1 (MCP1/CCL2) Biomarker Activity (AID 2283073); details: primary human keratinocytes with fibroblasts; actives raise or lower the signal
Outline: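 Human keratinocyte plus foreskin fibroblast primary co-culture exposed to chemical for 24 h. MCP-1 levels measured by ELISA. Bidirectional curve fitting relative to DMSO negative control as baseline.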

[13] = read-out: Matrix Metallopeptidase 9 (MMP9), MMP9 (gene 4318); assay: BSK_KF3CT_MMP9: BioMAP Diversity Plus: KF3CT Assay for Matrix Metallopeptidase 9 (MMP9) Biomarker Activity (AID 2283074); details: primary human keratinocytes with fibroblasts; actives raise or lower the signal;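 on AC50: MMP9 protein level quantified by ELISA in the co-culture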
Outline: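 Keratinocyte plus foreskin fibroblast human primary skin co-culture was dosed with chemical and MMP-9 was quantified by ELISA 24 h later. Bidirectional curve fitting used DMSO as negative control and activity baseline.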

[14] = read-out: CD40, CD40 (gene 958); assay: BSK_LPS_CD40: BioMAP Diversity Plus: LPS Assay for CD40 Biomarker Activity (AID 2283076); details: primary human HUVEC with PBMC; actives raise or lower the signal
Outline: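 Primary human umbilical vein endothelial cells co-cultured with peripheral blood mononuclear cells, LPS-stimulated, were dosed with chemical and read 24 h later. CD40 levels were measured by ELISA and fitted bidirectionally against DMSO as negative control and baseline.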

[15] = read-out: E-selectin (Homo sapiens) (UniProt P16581); assay: BSK_LPS_Eselectin: BioMAP Diversity Plus: LPS Assay for Eselectin Biomarker Activity (AID 2283077); details: primary human HUVEC with PBMC; actives raise or lower the signal
Outline: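 Human umbilical vein endothelial cells co-cultured with peripheral blood mononuclear cells under LPS stimulation; E-selectin measured by ELISA 24 h after chemical dosing. Activity fitted bidirectionally against DMSO as negative control and baseline.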

[16] = read-out: Interleukin-8 (IL8), CXCL8 (gene 3576); assay: BSK_LPS_IL8: BioMAP Diversity Plus: LPS Assay for Interleukin-8 (IL8) Biomarker Activity (AID 2283078); details: primary human HUVEC with PBMC; actives raise or lower the signal
Outline: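 Human umbilical vein endothelial cells co-cultured with PBMC were stimulated with LPS; IL-8 levels were measured by ELISA 24 h after chemical dosing. Activity was fitted bidirectionally against DMSO as negative control and baseline.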

[17] = read-out: Interleukin-1 alpha (IL1a), IL1A (gene 3552); assay: BSK_LPS_IL1a: BioMAP Diversity Plus: LPS Assay for Interleukin-1 alpha (IL1a) Biomarker Activity (AID 2283080); details: primary human HUVEC with PBMC; actives raise or lower the signal
Outline: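 Human umbilical vein endothelial cells co-cultured with peripheral blood mononuclear cells were LPS-stimulated and exposed to test chemicals for 24 h. IL-1 alpha was quantified by ELISA, with bidirectional curve fitting against DMSO as the negative control and baseline.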

[18] = read-out: Monocyte Chemoattractant Protein-1 (MCP1), CCL2 (gene 6347); assay: BSK_LPS_MCP1: BioMAP Diversity Plus: LPS Assay for Monocyte Chemoattractant Protein-1 (MCP1) Biomarker Activity (AID 2283081); details: primary human HUVEC with PBMC; actives raise or lower the signal
Outline: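 HUVEC plus PBMC co-culture (human primary cells, LPS system) exposed to test chemical for 24 h; MCP-1 measured by ELISA. Bidirectional curve fitting against DMSO baseline; parallel SRB total-protein staining flags overt cytotoxicity.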

[19] = BSK_LPS_SRB: Viability Assessment in the BioMAP Diversity Plus: LPS Assay (AID 2283079); details: primary human HUVEC with PBMC;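 further: total protein by sulforhodamine B absorbance as a cytotoxicity measure; measured one day after compound addition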
Outline: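 Human umbilical vein endothelial cells co-cultured with PBMC (LPS system) were dosed for 24 h. Total protein was stained with 0.1% sulforhodamine B after 10% TCA fixation, read at 560 nm, and fitted bidirectionally against DMSO baseline.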

[20] = read-out: urokinase plasminogen activator (uPA), PLAU (gene 5328); assay: BSK_KF3CT_uPA: BioMAP Diversity Plus: KF3CT Assay for urokinase plasminogen activator (uPA) Biomarker Activity (AID 2283075); details: primary human keratinocytes with fibroblasts; actives raise or lower the signal
Outline: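 Human keratinocyte plus foreskin fibroblast primary co-culture exposed to chemical for 24 h. uPA levels were quantified by ELISA, and activity was fitted bidirectionally against a DMSO negative-control baseline.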

Measured: AC50

E-selectin (Homo sapiens), sequence (P16581 whole entry, looked up): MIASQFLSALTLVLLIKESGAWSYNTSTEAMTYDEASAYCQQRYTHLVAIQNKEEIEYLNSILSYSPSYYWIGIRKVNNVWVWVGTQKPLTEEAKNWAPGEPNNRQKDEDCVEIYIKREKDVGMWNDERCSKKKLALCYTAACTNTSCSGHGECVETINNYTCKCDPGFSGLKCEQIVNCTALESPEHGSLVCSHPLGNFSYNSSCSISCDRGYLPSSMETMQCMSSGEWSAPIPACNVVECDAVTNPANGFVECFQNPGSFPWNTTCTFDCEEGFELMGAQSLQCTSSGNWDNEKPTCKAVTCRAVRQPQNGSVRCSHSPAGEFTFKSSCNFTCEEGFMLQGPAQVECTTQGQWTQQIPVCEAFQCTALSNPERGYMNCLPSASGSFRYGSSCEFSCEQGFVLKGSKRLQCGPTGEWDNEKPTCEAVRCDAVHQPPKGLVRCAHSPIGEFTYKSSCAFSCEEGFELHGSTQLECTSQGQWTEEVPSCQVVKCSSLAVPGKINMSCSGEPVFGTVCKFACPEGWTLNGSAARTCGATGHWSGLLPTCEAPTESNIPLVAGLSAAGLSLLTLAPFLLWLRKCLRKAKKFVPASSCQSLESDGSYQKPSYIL

NS(=O)(=O)c1cc2c(cc1Cl)NCNS2(=O)=O
not listed: [19] | [20]
inactive: all other assays above

CC=Cc1ccc(O)c(OC)c1
not listed: [20]
inactive: all other assays above

CC(=O)Oc1ccccc1C(=O)O
not listed: [19]
inactive: all other assays above

Oc1ccc2c(c1)OC[C@@H](N1CCC(O)(c3ccc(F)cc3)CC1)[C@H]2O
not listed: [19]
inactive: all other assays above

COc1ccc(S(=O)(=O)N2C(=O)[C@@](c3ccccc3OC)(N3C[C@H](O)C[C@H]3C(=O)N(C)C)c3cc(Cl)ccc32)c(OC)c1
active: [3] 4.5 µM | [14] 20 µM | [16] 7.03 µM
not listed: [20]
inactive: all other assays above

CC1=C(/C=C/C(C)=C/C=C/C(C)=C/CO)C(C)(C)CCC1
active: [2] 27 µM | [4] 20.9 µM | [5] 20.9 µM | [7] 31.4 µM | [13] 32.3 µM | [15] 4.25 µM
not listed: [19] | [20]
inactive: all other assays above

CCNc1cccc(C)c1
not listed: [19]
inactive: all other assays above
